Measurements reported in PubChem BioAssay AID651635 (National Center for Advancing Translational Sciences (NCATS), 2013).
About 1,900 (0.47%) of roughly 400,000 compounds were called active. Where a call stands in place of a potency, no number is given. Inconclusive results (about 14%) are left out. The call rests on the fitted dose curve; in most records, active means well fitted cell-killing curve with a large enough effect; inconclusive means small, poorly fitted or top-dose-only effect, or effect the other way; inactive means no such curve, though single readings can be large or run the other way. For the sample, actives were picked, then their nearest neighbours and some compounds at random.

Assay: Viability Counterscreen for Primary qHTS for Inhibitors of ATXN expression; further: nearly all actives have a fitted effect of over 40% in size
Conditions: S2 cells (HEK-293 line with an ATXN2-luciferase reporter) viability, CellTiter-Fluor protease fluorescence, 24 h; series mostly up to 56.7 µM
Source text: Spinocerebellar ataxia type 2 (SCA2) is a multisystem neurodegenerative disease caused by a dominantly-acting mutation leading to expansion of a polyQ domain in the ataxin-2 protein (ATXN2). SCA2 patients develop progressive ataxia and later lose function in other neuronal systems. Prominent parkinsonian signs develop in some patients. Similar to many neurodegenerative disorders, no symptomatic or disease-modifying treatments are known.
The primary objective of the proposed research is to identify compounds inhibiting ATXN2 expression and to test them for efficacy in SCA2 mouse models. To this end, we have developed a cell-based assay paired with an in vivo mouse model using identical luciferase expression constructs. This approach takes advantage of an ATXN2-luciferase transgene, with the luciferase gene flanked by the upstream and downstream portions of the ATXN2 gene. This primary assay was tested against the NIH Molecular Libraries Small Molecule Repository (MLSMR).
NIH Chemical Genomics Center [NCGC]
NIH Molecular Libraries Probe Centers Network [MLPCN]
Assay Submitter (PI): Daniel Scoles, University of Utah
PROTOCOL TABLE (as described by Inglese J, Shamu CE and Guy RK. 2007)
SEQUENCE No. (e.g., 1, 2, 3, etc.); […] (e.g., Cells, Incubation, Reagent, etc.); VALUE; DESCRIPTION.
1; Cells; 4 uL; white, solid bottom, 1536-well Greiner assay plate.
2; Incubation; 2 hr; 37 degree C in 5% humidified CO2.
3; Compounds; 23 nL; Kalypsis pintool (Wako USA) equipped with a 1536-well pin head.
4; Incubation; 24 hr; 37 degree C in 5% humidified CO2.
5; Reagent; 1 uL; Gly-Phe-7-Amino-4-trifluoromethylcoumarin.
6; Incubation; 30 min; 37 degree C in 5% humidified CO2.
7; Detection; Fluorescence; ViewLux plate reader (PerkinElmer).
8; Reagent; 3 uL; SteadyGlo luciferase solution (Promega).
9; Incubation; 5 min; room temperature.
10; Detection; Luminescence; ViewLux plate reader (PerkinElmer).
NOTES (numbers refer to Sequence numbers above)
1. S2 cells expressing ATXN2-luciferase reporter were suspended in phenol-red free DMEM and dispensed in assay plates using a Multidrop Combi dispenser (Thermo Fisher Scientific).
2. Assay plates were incubated. Evaporation was prevented by covering assay plates with metal lids containing holes to allow gas diffusion.
3. […] Vehicle-only plates, with DMSO being pin-transferred to columns 5-48, were inserted uniformly at the beginning and the end of each library to monitor and record any shifts in assay performance.
5. 125 uM Gly-Phe-7-Amino-4-trifluoromethylcoumarin (MP Biomedicals) working concentration was used at a final concentration of 25 uM.
7. To assess cell viability; the assay plates were read using the ViewLux high-throughput CCD imager (PerkinElmer), wherein single end-point fluorescence measurement was acquired (excitation 405/10; emission 540/25 nm).
8. Detection reagent SteadyGlo Luciferase (Promega) was added to the assay plate.
10. Luminescence is then measured on the ViewLux imager equipped with a clear emission filter using a 2 sec exposure. All screening operations were performed on a fully integrated robotic system (Kalypsys) containing one RX-130 and two RX-90 anthropomorphic robotic arms (Staubli).
Inglese J, Shamu CE and Guy RK, Reporting data from high throughput screening of small molecule libraries, Nature Chemical Biology, 2007, 3(8): 438-441. doi.org/10.1038/nchembio0807-438.
Potency means the concentration at half of the fitted maximal effect.

Row | SMILES | Potency
1 | CC(Cc1ccccc1)NC=O (stereo not given) | inactive
2 | Cc1ccsc1C(=O)C1CCCN(Cc2ccc(O)cc2)C1 (stereo not given) | inactive
3 | Cc1ccc(N2C(=O)NC(=O)C(CCc3ccncc3)(Cc3cccc(Cl)c3Cl)C2=O)cc1 (stereo not given) | inactive
4 | C[C@]12CC[C@@H]3C(=CCc4cc(O)ccc43)[C@@H]1CCC2=O | inactive
5 | C[C@]12CC[C@H](O)C[C@@H]1CC[C@H]1[C@H]2CC[C@]2(C)C(=O)CC[C@@H]12 | inactive
6 | COC(=O)C1=C(c2ccc(F)cc2OCc2ccccc2)C[C@@H]2CC[C@H]1N2C(=O)NCc1ccc2[nH]ccc2c1 | inactive
7 | CCN1C[C@@]2(COC)CC[C@H](OC)[C@]34[C@@H]1[C@]1(OCO[C@@]15C[C@@H](OC)C1C[C@H]3[C@H]5[C@@H]1OC)[C@H](O)[C@@H]24 | inactive
8 | CCOC(=O)c1c(-c2ccccc2)oc2ccc(OC(=O)N(C)C)cc12 | inactive
9 | CN(C)c1ccc(/C=C2\CC3C4CC=C5CC(O)CCC5(C)C4CCC3(C)C2=O)cc1 (stereo not given) | inactive
10 | CCOC(=O)[C@]12Cc3ccccc3[C@H]1N(C1CCCCC1)C(=O)c1cc(OC)ccc12 | 10 µM (active)
11 | CC(C)=C[C@@H]1[C@@H](C(=O)OCc2coc(Cc3ccccc3)c2)C1(C)C | inactive
12 | Clc1ccc([C@@H]2C[C@H]3CC[C@@H]2N3)cn1 | inactive
13 | O=P1(N(CCCl)CCCl)NC(OO)CCO1 (stereo not given) | inactive
14 | NCC(O)c1ccc(O)cc1 (stereo not given) | inactive
15 | CCCCC1C(=O)NC(=O)N(C2CCCCC2)C1=O (stereo not given) | inactive
16 | CC(=O)NC(=O)NC(C)Cc1ccccc1 (stereo not given) | inactive
17 | CCOP(=O)(OCC)C(O)c1ccc(OC)cc1OC (stereo not given) | inactive
18 | Oc1ccc2c3c1OC1[C@H](O)CC[C@@]4(O)[C@@H](C2)N(CC2CC2)CC[C@]314 (stereo not given in full) | inactive
19 | O=C(CSc1ccccc1)Nc1ccc(C(=O)Nc2cccc(O)c2)cc1 | inactive
20 | CC1N=C(N)OC1c1ccccc1 (stereo not given) | inactive
21 | CCN1C[C@]2(C)CC[C@H](O)[C@@]34[C@@H]5CC6[C@@H](OC)C[C@@](O)([C@@H]5[C@@H]6O)[C@H](C[C@@H]23)[C@H]14 | inactive
22 | COc1ccccc1C(=O)N[C@@H]1c2ccccc2C2(CCN(Cc3nc(C(C)C)cs3)CC2)[C@H]1O | 35.5 µM (active)
23 | COC(=O)C1=C(c2ccc(Cl)c(C(F)(F)F)c2)C[C@@H]2CC[C@H]1N2C(=O)NC1CC1 | inactive

Row | SMILES | Potency
24 | O=C(Cn1c(=O)n(CC2CS2)c2ccccc21)N1CCCCC1 (stereo not given) | inactive
25 | Cc1nnc(NC(=O)c2cccn(Cc3cccc(F)c3)c2=O)s1 | inactive
26 | Cc1ccc(Cn2nnnc2CN2CCC(n3nnc4ccccc43)CC2)cc1 | inactive
27 | COc1cccc(-c2ccc(O)c(CNC3CN4CCC3CC4)c2)n1 (stereo not given) | inactive
28 | CN1[C@@H]2CC[C@H]1CC(OC(=O)c1cc(Cl)cc(Cl)c1)C2 (stereo not given in full) | inactive
29 | CC(Cc1ccccc1)NCCC(c1ccccc1)c1ccccc1 (stereo not given) | 20 µM (active)
30 | O=c1[nH]c2ccccc2n1C1CCN(C(c2ccccc2)c2nnnn2Cc2ccccc2)CC1 (stereo not given) | 7.08 µM (active)
31 | CCOC(=O)c1c(C)c(C(=O)N2CCC3(CC2)OCCO3)c(C)n1CC | inactive
32 | CCCOC(=O)c1cncn1C(C)c1ccccc1 (stereo not given) | inactive
33 | Cc1cc(-c2ccc(N)c(C)c2)ccc1N | inactive
34 | CC1=C(C(=O)O)N2C(=O)[C@@H](N)[C@H]2SC1 | inactive
35 | CC(=CCOc1ccc2ccc(=O)oc2c1)C1=CC(=O)C(C)(C)O1 | inactive
36 | CC[C@H]1CN2CCc3cc(OC)c(OC)cc3[C@@H]2C[C@@H]1C[C@H]1NCCc2cc(OC)c(OC)cc21 | 39.8 µM (active)
37 | CCC(=NCCc1ccccc1)c1c(O)n(C2CCCCC2)c(=O)[nH]c1=O | inactive
38 | Cc1ccc(Cl)cc1N1CCN(C(=O)C2CCC(CNS(=O)(=O)c3cccs3)CC2)CC1 (stereo not given) | inactive
39 | Cc1cc(OCc2cc(C(=O)O)oc2C)c2c3c(c(=O)oc2c1)CCCC3 | inactive
40 | CN(Cc1cccc2ncccc12)C(=O)c1cnn(-c2nccc(-c3ccccc3F)n2)c1C1CC1 | 22.4 µM (active)
41 | CC[N+]1(CCOC(=O)C(O)(c2ccccc2)c2ccccc2)CCCCC1 | inactive
42 | C[C@H]1CC[C@@]2(NC1)O[C@@H]1C[C@H]3[C@@H]4CC=C5C[C@@H](O)CC[C@]5(C)[C@@H]4CC[C@]3(C)[C@@H]1[C@@H]2C | inactive
43 | CCOC(=O)[C@]12Cc3cc(OC)ccc3[C@H]1N(C(C)C)C(=O)c1ccccc12 | 11.2 µM (active)
44 | O=c1[nH]c2ccccc2n1C1CCN(C(c2ccnc3ccccc23)c2nnnn2Cc2ccccc2)CC1 (stereo not given) | 12.6 µM (active)
45 | CO[C@]12CC[C@@]3(C[C@@H]1[C@](C)(O)C(C)(C)C)[C@@H]1Cc4ccc(O)c5c4[C@@]3(CCN1CC1CC1)[C@H]2O5 | 35.5 µM (active)
